# Experimental data: the supplement of paper PMC10077471
# The full ranking holds about 1,900 compounds; the median of “excess over highest single agent (ExcessHSA) synergy score, 6x6 matrix” is about -83, and the lowest 2% start at about -370. The entries come from a sample that favours the lowest values as a whole.
# Tested on: NCI-H446
# Test: excess over highest single agent (ExcessHSA) synergy score, 6x6 matrix; higher = less synergy (more negative = stronger synergy)
# Settings: 72 h; CellTiter-Glo viability
row,Structure (SMILES),excess over highest single agent
1,Cn1cnc(-c2cc3nccc(Oc4ccc(NC(=S)NC(=O)Cc5ccccc5)cc4F)c3s2)c1 + Cc1sc2c(c1C)C(c1ccc(Cl)cc1)=N[C@@H](CC(=O)OC(C)(C)C)c1nnc(C)n1-2 [NCGC00250412-19],-36.3
2,CCc1c2c(nc3ccc(O)cc13)-c1cc3c(c(=O)n1C2)COC(=O)[C@]3(O)CC + Cc1sc2c(c1C)C(c1ccc(Cl)cc1)=N[C@@H](CC(=O)OC(C)(C)C)c1nnc(C)n1-2 [NCGC00250412-19],-327
3,COc1cc2c(cc1OC)[C@@H]1Cc3ccc(OC)c(OC)c3CN1CC2 + Cc1sc2c(c1C)C(c1ccc(Cl)cc1)=N[C@@H](CC(=O)OC(C)(C)C)c1nnc(C)n1-2 [NCGC00250412-19],-95.9
4,Cc1ccc2c(c1)c1c(n2CCc2ccc(C)nc2)CCN(C)C1 + Cc1sc2c(c1C)C(c1ccc(Cl)cc1)=N[C@@H](CC(=O)OC(C)(C)C)c1nnc(C)n1-2 [NCGC00250412-19],-121
5,CC(C)[C@H](C(=O)Nc1ccc(C(=O)NO)cc1)c1ccccc1 + Cc1sc2c(c1C)C(c1ccc(Cl)cc1)=N[C@@H](CC(=O)OC(C)(C)C)c1nnc(C)n1-2 [NCGC00250412-19],-112
6,C=C1/C(=C\C=C2/CCC[C@]3(C)[C@@H]([C@H](C)/C=C/C=C/C(O)(CC)CC)CC[C@@H]23)C[C@@H](O)C[C@@H]1O + Cc1sc2c(c1C)C(c1ccc(Cl)cc1)=N[C@@H](CC(=O)OC(C)(C)C)c1nnc(C)n1-2 [NCGC00250412-19],84.4
7,Cc1cccc(-c2[nH]c(C(C)(C)C)nc2-c2ccc3c(c2)OCO3)n1 + Cc1sc2c(c1C)C(c1ccc(Cl)cc1)=N[C@@H](CC(=O)OC(C)(C)C)c1nnc(C)n1-2 [NCGC00250412-19],-84.7
8,CC/C=C\CC1C(=O)CCC1CC(=O)OC (centres undefined) + Cc1sc2c(c1C)C(c1ccc(Cl)cc1)=N[C@@H](CC(=O)OC(C)(C)C)c1nnc(C)n1-2 [NCGC00250412-19],223
9,CC[C@H](CC#N)OC(=O)N[C@@H](C)c1cccc(NC(=O)Nc2ccc(-c3cnco3)c(OC)c2)c1 + Cc1sc2c(c1C)C(c1ccc(Cl)cc1)=N[C@@H](CC(=O)OC(C)(C)C)c1nnc(C)n1-2 [NCGC00250412-19],-174
10,CC[C@@]1(O)C(=O)OCc2c1cc1n(c2=O)Cc2cc3ccccc3nc2-1 + Cc1sc2c(c1C)C(c1ccc(Cl)cc1)=N[C@@H](CC(=O)OC(C)(C)C)c1nnc(C)n1-2 [NCGC00250412-19],-249
11,CC[C@@]1(O)C(=O)OCc2c1cc1n(c2=O)Cc2cc3cc(O)ccc3nc2-1 + Cc1sc2c(c1C)C(c1ccc(Cl)cc1)=N[C@@H](CC(=O)OC(C)(C)C)c1nnc(C)n1-2 [NCGC00250412-19],-416
12,Cc1cc(CN2CCN(c3c(Br)cnc4nc(-c5ccc(N6CCN(C)CC6)cc5)[nH]c34)CC2)no1 + Cc1sc2c(c1C)C(c1ccc(Cl)cc1)=N[C@@H](CC(=O)OC(C)(C)C)c1nnc(C)n1-2 [NCGC00250412-19],-107
13,COc1ccc2cc1Oc1ccc(cc1)C[C@H]1c3cc(c(OC)cc3CCN1C)Oc1c(OC)c(OC)cc3c1[C@H](C2)N(C)CC3 + Cc1sc2c(c1C)C(c1ccc(Cl)cc1)=N[C@@H](CC(=O)OC(C)(C)C)c1nnc(C)n1-2 [NCGC00250412-19],-432
14,Cc1cccc(Nc2nc(N[C@@H]3CCCC[C@@H]3N)ncc2C(N)=O)c1 + Cc1sc2c(c1C)C(c1ccc(Cl)cc1)=N[C@@H](CC(=O)OC(C)(C)C)c1nnc(C)n1-2 [NCGC00250412-19],-24
15,COc1cc2c(cc1OC)CN(CCc1ccc(NC(=O)c3cc(OC)c(OC)cc3NC(=O)c3cnc4ccccc4c3)cc1)CC2 + Cc1sc2c(c1C)C(c1ccc(Cl)cc1)=N[C@@H](CC(=O)OC(C)(C)C)c1nnc(C)n1-2 [NCGC00250412-19],50.9
16,CCc1c2c(nc3ccc(OC(=O)N4CCC(N5CCCCC5)CC4)cc13)-c1cc3c(c(=O)n1C2)COC(=O)[C@]3(O)CC + Cc1sc2c(c1C)C(c1ccc(Cl)cc1)=N[C@@H](CC(=O)OC(C)(C)C)c1nnc(C)n1-2 [NCGC00250412-19],-249
17,CC(C)(O)CC(=O)NCCn1ccc2ncnc(Nc3ccc(Oc4cccc(C(F)(F)F)c4)c(Cl)c3)c21 + Cc1sc2c(c1C)C(c1ccc(Cl)cc1)=N[C@@H](CC(=O)OC(C)(C)C)c1nnc(C)n1-2 [NCGC00250412-19],16.5
18,CN(C1CCc2c(c3ccccc3n2CC(=O)O)C1)S(=O)(=O)c1ccc(F)cc1 (centres undefined) + Cc1sc2c(c1C)C(c1ccc(Cl)cc1)=N[C@@H](CC(=O)OC(C)(C)C)c1nnc(C)n1-2 [NCGC00250412-19],-115
19,CC[C@@]1(O)C(=O)OCc2c1cc1n(c2=O)Cc2cc3c(CN(C)C)c(O)ccc3nc2-1 + Cc1sc2c(c1C)C(c1ccc(Cl)cc1)=N[C@@H](CC(=O)OC(C)(C)C)c1nnc(C)n1-2 [NCGC00250412-19],-475
20,CN(C)c1ccc(-c2nc3ncc(Cl)c(N4CCN(CC(=O)Nc5nccs5)CC4)c3[nH]2)cc1 + Cc1sc2c(c1C)C(c1ccc(Cl)cc1)=N[C@@H](CC(=O)OC(C)(C)C)c1nnc(C)n1-2 [NCGC00250412-19],-382
21,C#Cc1cccc(Nc2ncnc3cc(OCCOC)c(OCCO)cc23)c1 + Cc1sc2c(c1C)C(c1ccc(Cl)cc1)=N[C@@H](CC(=O)OC(C)(C)C)c1nnc(C)n1-2 [NCGC00250412-19],-46.8
22,CCN1CCC(n2cc(CNc3cc(Cl)c4ncc(C#N)c(Nc5ccc(F)c(Cl)c5)c4c3)nn2)CC1 + Cc1sc2c(c1C)C(c1ccc(Cl)cc1)=N[C@@H](CC(=O)OC(C)(C)C)c1nnc(C)n1-2 [NCGC00250412-19],44.4
23,CCOC(CN1C(=O)[C@](CC(=O)Nc2ccc(C)cc2)(NC(=O)Nc2ccc(C)cc2)c2ccccc21)OCC + Cc1sc2c(c1C)C(c1ccc(Cl)cc1)=N[C@@H](CC(=O)OC(C)(C)C)c1nnc(C)n1-2 [NCGC00250412-19],-94.2
24,COc1ccc2c(c1OC)CN1CCc3cc4c(cc3C1C2)OCO4 (centres undefined) + Cc1sc2c(c1C)C(c1ccc(Cl)cc1)=N[C@@H](CC(=O)OC(C)(C)C)c1nnc(C)n1-2 [NCGC00250412-19],-109
